# Compounds with a hit are over-represented: about 3.5% of the library has one in this group of screens.
# MITF primary – inhibitors of human MITF; hit rate 0.91% among 650,000; inhibition, % at 2.6 µM; AID 1259374; O75030; AlphaScreen MITF homodimerization, bead proximity signal; in the data active = inhibition above about 50%
# Target sequence (O75030 whole entry, looked up): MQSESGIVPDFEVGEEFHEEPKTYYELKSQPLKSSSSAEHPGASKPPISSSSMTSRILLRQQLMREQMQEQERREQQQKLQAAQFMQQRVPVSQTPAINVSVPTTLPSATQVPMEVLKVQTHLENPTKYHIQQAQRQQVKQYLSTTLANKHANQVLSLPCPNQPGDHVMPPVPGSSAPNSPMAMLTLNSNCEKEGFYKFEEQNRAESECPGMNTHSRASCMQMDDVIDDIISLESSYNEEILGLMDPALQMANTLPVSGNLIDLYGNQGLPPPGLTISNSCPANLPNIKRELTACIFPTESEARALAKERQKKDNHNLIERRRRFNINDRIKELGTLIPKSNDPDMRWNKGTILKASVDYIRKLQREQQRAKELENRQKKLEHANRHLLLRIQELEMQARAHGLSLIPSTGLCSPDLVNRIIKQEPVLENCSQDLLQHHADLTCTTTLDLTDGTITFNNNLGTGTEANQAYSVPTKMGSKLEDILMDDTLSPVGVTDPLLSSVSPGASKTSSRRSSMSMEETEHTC
# GPR151 ag – activates the human receptor GPR151. Q8TDV0. PathHunter beta-arrestin GPR151 cells, luminescence. activation, % at 11.2 µM. hit rate 1% among 650,000; in the data active = activation above about 4.9%
# FBW7 act – human FBW7 E3 ligase activation, primary screen; Q969H0; AlphaScreen FBW7–phospho-cyclin E peptide binding, activator screen; normalized activity (activation), % at 26.1 µM; hit rate 0.13% among 650,000; AID 1259310; in the data active = normalized activity above about 1.9%;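 note: purified mutant Fbw7 with reduced substrate affinity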
# TEAD-YAP block – TEAD-YAP interaction inhibition; HEK-TIYL cells, TEAD-Gal4/YAP UAS-luciferase luminescence; inhibition, % at 9.12 µM; hit rate 1.4% among 640,000; AID 1259422; in the data active = inhibition above about 32%
# Hits are given with their value; i = inactive.
SMILES,MITF primary,GPR151 ag,FBW7 act,TEAD-YAP block
COc1ccc(C(=O)COC(=O)c2ccc([N+](=O)[O-])o2)cc1,i,i,i,i
CCOC(=O)c1cc2c3c(c1)C1C=CCC1C(c1ccc(F)cc1)N3CC1CC=CC21 (stereo not drawn),i,i,i,i
CCN(CC)c1ccc(C(=O)Nc2cc(C(=O)N3CCOCC3)ccc2N2CC3CC(C2)c2cccc(=O)n2C3)cc1 (stereo not drawn),i,i,i,69
COc1cc(N2CCOCC2)ccc1Nc1cc(Nc2ccccc2C(N)=O)c(C(F)F)cn1,i,i,i,i
O=C(CSc1nc2[nH]ncc2c(=O)n1-c1ccc(Br)cc1)Nc1ccc2c(c1)OCCO2,i,i,i,42
CCOc1ccccc1N1CCN(C(=O)c2cc(-c3cccc(C)c3)nc3ccccc23)CC1,i,i,i,42
CC1(C)CC(=O)C2=C(C1)NC(=O)CC2c1ccc(F)cc1 (stereo not drawn),i,i,i,i
O=[N+]([O-])c1cc(CN2CCC(c3ccccc3)C2)c(O)c2ncccc12 (stereo not drawn),55.4,i,i,32.1
COc1ccc2c(c1)OCC(Cc1ccc(OC)c(OC)c1)C2=O (stereo not drawn),i,i,i,48
O=C(Nc1ccccc1)c1ccccc1Nc1ccnc(Nc2ccc(N3CCOCC3)cc2)c1,i,i,i,i
CC(=O)C1=C(c2ccc(C3CCCCC3)cc2)N(C(C)=O)n2c(C)nnc2S1,i,i,i,40.8
c1cn(-c2ccc(Nc3nc(Nc4ccc(N5CCOCC5)cc4)c4[nH]cnc4n3)cc2)cn1,i,i,i,51
CCOC(=O)N1CCc2c(sc(NC(=O)/C=C/c3cccs3)c2C#N)C1,i,i,i,49
COc1ccc(CNS(=O)(=O)c2ccc(F)c(C(=O)Nc3cc(Cl)cc(Cl)c3)c2)cc1,i,i,i,i
CSc1nnc(NC(=O)c2ccc(F)cc2)s1,i,i,i,i
COCCn1c(C)cc(O)c(C(c2ccc(Cl)cc2)N2CCN(c3ccc(F)cc3)CC2)c1=O (stereo not drawn),i,i,i,i
Cc1ccc2nc(-c3ccc4c(c3)NC(=O)CO4)cn2c1,i,i,i,i
COc1cccc(C(=O)NC(=S)Nc2nc3ccc(C)cc3s2)c1,i,i,i,i
Cc1ccc(C(=O)Nc2ccc(Sc3ccccc3)cc2)cc1S(=O)(=O)N1CCOCC1,i,i,i,35.6
Cn1c(Nc2nc(Nc3ccc4c(c3)OCO4)c3[nH]cnc3n2)nc2ccccc21,i,i,14.1,i
COc1cccc(/C=C/c2nc3ccccc3c(=O)[nH]2)c1O,i,i,i,65
O=C(CC1C(=O)NCCN1Cc1ccccc1C(F)(F)F)NCCc1cccc(F)c1 (stereo not drawn),i,i,i,i
O=C1CCC/C(=N\NC(=O)C2COc3ccccc3O2)C1 (stereo not drawn),i,i,i,i
Fc1ccc(CN2CCN(C3CCCCC3)CC2)cc1,i,i,i,i
O=C(COc1ccccc1)Nc1ccccn1,i,i,i,i
SMILES,MITF primary,GPR151 ag,FBW7 act,TEAD-YAP block
C=CCNC(=O)C(C)N(c1ccc(C)cc1)S(C)(=O)=O (stereo not drawn),i,i,i,i
O=P(O)(Cc1ccccc1O)c1ccccc1,i,i,i,i
CCC(=O)Oc1ccc(C(=O)N2CCN(c3ccccc3OC)CC2)cc1,i,i,i,i
CCC(C)NC(=O)c1sc2ncnc(N3CCN(c4ccccc4OC)CC3)c2c1C (stereo not drawn),i,i,i,i
COc1ccc(C2Nc3ccc(C(=O)c4ccccc4)cc3NC3=C2C(=O)CCC3)cc1OC (stereo not drawn),i,i,i,59
O=C1NC(=O)C(=Cc2cc(Br)c(I)o2)C(=O)N1,58.6,i,i,i
CC(=O)Nc1ccc(Nc2nc(-c3c(C)nn(C)c3C)nc3c2ncn3-c2ccsc2)cc1,i,i,i,43.9
COc1cc(C2C3=C(CC(C)(C)CC3=O)OC3=C2C(=O)CC(C)(C)C3)ccc1OCc1ccc(F)cc1,i,i,2.0,i
CC(C)C(=O)N1CC[C@@H]2[C@H](CCCN2C(=O)c2cccc(F)c2)C1,i,i,i,i
COC(=O)C1=CN(Cc2ccc(Cl)cc2)C=C(C(=O)OC)C1c1ccc(OC)c(OCc2ccccc2)c1,i,i,i,54.9
O=S(=O)(NCc1ccncc1)c1ccc(Br)s1,i,i,i,34.3
COc1ccc(C(NC(C)=O)c2c(O)ccc3ccccc23)cc1 (stereo not drawn),i,i,i,62
COC(=O)c1ccccc1NC(=O)CCOc1ccc(OC)cc1,i,i,i,33
Cc1nc2c(C(=O)NCCC3=CCCCC3)cnn2c(C)c1Cc1ccc(F)cc1Cl,i,i,i,i
CCCOc1ccc(OC(=O)c2ccc(C(=O)Oc3ccc(OCCC)cc3)nc2)cc1,i,i,i,i
CC1(C2CCN(Cc3cccc4ncccc34)CC2)NC(=O)NC1=O (stereo not drawn),i,i,i,i
O=C(Cc1cnc2ncnn2c1)N1CCc2c([nH]c3ccccc23)C1c1ccccn1 (stereo not drawn),i,i,i,34.6
COc1ccc2[nH]c3c(c2c1)CCNC3=O,i,i,i,46
CCCCS(=O)(=O)N1CCN(C2CCCCC2)CC1,i,i,i,i
CSCCOC(=O)C1=C(C)NC(=O)NC1c1cc2c(cc1Br)OCO2 (stereo not drawn),i,i,i,i
O=[N+]([O-])/C(C=NC1CCCCC1)=C\NC1CCCCC1,i,i,i,i
O=C(/C=C/c1ccccc1)Nc1cccc(C(=O)c2cccc(NC(=O)/C=C/c3ccccc3)c2)c1,i,i,i,i
O=S(=O)(c1ccc(C(F)(F)F)cc1)N1CCC(c2nc3ccccc3[nH]2)CC1,i,i,i,i
C/C(=N\NC(=O)c1cc(-c2cccnc2)nc2ccccc12)c1ccccc1O,i,i,i,41
CC(=O)c1cccc(NC(=O)CCSCCc2ccccn2)c1,i,i,i,i
SMILES,MITF primary,GPR151 ag,FBW7 act,TEAD-YAP block
Cc1cc(C(=O)NCCc2ccc(S(N)(=O)=O)cc2)cs1,i,i,i,i
Cc1ccc(-n2ncc3c(C)nnc(SCC(=O)NC4CCCCC4)c32)cc1,i,i,i,i
Nc1ccc2oc(-c3ccccc3Br)nc2c1,i,i,i,i
N#CC(C#N)=NNc1ccc2c(c1)OCO2,i,i,i,39
Cc1ccc(NC(=O)Nc2cc(C)ccn2)cc1,i,i,i,i
CC(C)(C)NC(=O)Cn1c(SCC(N)=O)nc2ccccc21,i,i,2.0,i
COc1cc(C(=O)/C=C/c2ccc(OCC(N)=O)cc2)cc(OC)c1OC,i,i,2.0,i
Cc1nc2cc(NC(=O)c3ccc(S(=O)(=O)N(C)C4CCCCC4)cc3)ccc2s1,i,i,i,38
C=CCOc1ccc(/C=C2/C(=O)ON=C2c2ccccc2)cc1,65,i,i,i
O=C(Nc1ccc(I)cc1)c1cccc(S(=O)(=O)N2CCOCC2)c1,i,i,i,i
O=C(N/N=C/c1sc2ccccc2c1O)c1ccc(O)cc1O,i,i,i,47
C/C(=N\NC(N)=O)c1ccc(O)c(O)c1O,86,i,i,i
Cc1cccc(N=C2NC(=O)/C(=C/c3ccc(Br)cc3)S2)c1C,i,i,i,i
CCN(CC)c1ccc(/C=c2/sc3nc4ccccc4n3c2=O)cc1,i,i,i,46

# Screening data deposited in PubChem BioAssay by The Scripps Research Institute Molecular Screening Center.
